Here are results for 14 compounds from PubChem BioAssay (Tox21).

Assay [1] can be described thus: Caspase-3/7 induction in HepG2 cells by small molecules, qHTS assay (AID 1346978). Further: nearly all actives have a fitted effect of over 15% in size. The method in brief:
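Wild-type HepG2 cells, 2,000/well, settled 5 hr at 37 C and 5% CO2, then compound-treated for 17 hr; caspase-3/7 activity read by luminescent Caspase-Glo 3/7 after 30 min at room temperature.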

Assay [2] is described as follows: Caspase-3/7 induction in CHO-K1 cells by small molecules, qHTS cell viability counter screen (AID 1346979). Further: nearly all actives have a fitted effect of over 35% in size. Further: potency means the concentration at half of the fitted maximal effect. The method in brief:
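Cells (CHO-K1, wild type) are plated at 1,500 per well and incubated 5hr. Test compounds in DMSO are then pinned in, followed by 16hr at 37C and 5% CO2. Viability is read by CellTiter-Fluor fluorescence after 1hr.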

Assay [3] is described as follows: Caspase-3/7 induction in CHO-K1 cells by small molecules, qHTS assay (AID 1346980). Further: nearly all actives have a fitted effect of over 15% in size. The method in brief: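 Wild-type CHO-K1 cells exposed to compounds for 17hr at 37 C, 5% CO2. Caspase-3/7 activity then measured by Caspase-Glo 3/7 luminescence after 30min at room temperature.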
On the technique in general: qHTS replaces the single test concentration by a dilution series.

Assay [4] is described as follows: Caspase-3/7 induction in HepG2 cells by small molecules, qHTS cell viability counter screen (AID 1346981). Further: nearly all actives have a fitted effect of over 30% in size. Further: potency means the concentration at half of the fitted maximal effect. The method in brief: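 Multiplexed with the caspase-3/7 assay: HepG2 cells, 16 hr compound treatment, CellTiter-Fluor viability detection by fluorescence.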
In assay [5] the target is Nuclear receptor subfamily 1 group I member 2 (Rattus norvegicus) (UniProt Q9R1A7). Kind of assay: Rat pregnane X receptor (rPXR) activation by small molecules, qHTS assay (AID 1346983). Further: nearly all actives have a fitted effect of over 20% in size. The conditions noted are these: rPXR luciferase reporter cells, One-Glo luminescence, 24 h; stronger effect = higher value. The method in brief: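 Cell-based rPXR activation assay: rPXR cells, 2,000 per well, rested 5hr at 37 C, then exposed to compounds in DMSO for 24 hr at 37 C. Luciferase activity read by One-Glo luminescence after 30 min at room temperature.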
Sequence of Nuclear receptor subfamily 1 group I member 2 (Rattus norvegicus) (Q9R1A7 whole entry, looked up): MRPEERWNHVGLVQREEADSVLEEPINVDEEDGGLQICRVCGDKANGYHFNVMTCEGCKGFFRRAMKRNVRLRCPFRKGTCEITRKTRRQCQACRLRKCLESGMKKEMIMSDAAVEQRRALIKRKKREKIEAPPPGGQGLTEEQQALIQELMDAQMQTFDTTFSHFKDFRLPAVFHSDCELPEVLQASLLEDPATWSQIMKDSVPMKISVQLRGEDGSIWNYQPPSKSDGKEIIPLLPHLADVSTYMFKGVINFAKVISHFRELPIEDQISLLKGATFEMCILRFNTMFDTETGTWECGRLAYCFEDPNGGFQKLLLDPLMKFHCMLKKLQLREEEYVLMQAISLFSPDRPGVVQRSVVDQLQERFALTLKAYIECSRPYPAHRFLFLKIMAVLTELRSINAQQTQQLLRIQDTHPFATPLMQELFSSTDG

The target in assay [6] is Cytochrome P450 2D6 (Homo sapiens) (UniProt P10635). As to the kind of experiment: Cytochrome P450 Family 2 Subfamily D Member 6 (CYP2D6) small molecule antagonists: luciferase reporter qHTS assay (AID 1671196). Further: nearly all actives have a fitted effect of over 50% in size. Further: potency means the concentration at half of the fitted maximal effect. The method in brief:
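Luminescence (RLU), read 20 min after detection reagent, indicated CYP2D6 conversion of proluciferin to luciferin during a 1 h NADPH-dependent reaction at room temperature.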

Assay [7] deals with Cytochrome P450 2C19 (Homo sapiens) (UniProt P33261). As to the kind of experiment: Cytochrome P450 Family 2 Subfamily C Member 19 (CYP2C19) small molecule antagonists: luciferase reporter qHTS assay (AID 1671197). Further: nearly all actives have a fitted effect of over 65% in size. Further: potency means the concentration at half of the fitted maximal effect. The method in brief:
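Relative luminescence units recorded 20 min after the detection reagent stopped a 1 h, 37C CYP2C19 reaction on proluciferin substrate, which was started by NADPH regeneration following 10 min room-temperature compound preincubation; ketoconazole positive control.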
(In general: A reporter such as luciferase makes a cellular process visible.)

For assay [8], the target named is Cytochrome P450 2C9 (Homo sapiens) (UniProt P11712). As to the kind of experiment: Cytochrome P450 Family 2 Subfamily C Member 9 (CYP2C9) small molecule antagonists: luciferase reporter qHTS assay (AID 1671198). Further: nearly all actives have a fitted effect of over 50% in size. Further: potency means the concentration at half of the fitted maximal effect. In short, it runs like this:
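P450-Glo proluciferin substrate with CYP2C9 enzyme; 10 min RT preincubation, then NADPH regeneration 1 h at 37C; luciferin detection reagent 20 min RT, luminescence in relative luminescence units.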

The target of assay [9] is Cytochrome P450 1A2 (Homo sapiens) (UniProt P05177). Kind of assay: Cytochrome P450 Family 1 Subfamily A Member 2 (CYP1A2) small molecule antagonists: luciferase reporter qHTS assay (AID 1671199). Further: nearly all actives have a fitted effect of over 50% in size. Further: potency means the concentration at half of the fitted maximal effect. In short, it runs like this: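 CYP1A2 turnover of a luminogenic substrate was quantified after 1 h with NADPH regeneration at room temperature. Furafylline served as positive control.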
Sequence of Cytochrome P450 1A2 (Homo sapiens) (P05177 whole entry, looked up): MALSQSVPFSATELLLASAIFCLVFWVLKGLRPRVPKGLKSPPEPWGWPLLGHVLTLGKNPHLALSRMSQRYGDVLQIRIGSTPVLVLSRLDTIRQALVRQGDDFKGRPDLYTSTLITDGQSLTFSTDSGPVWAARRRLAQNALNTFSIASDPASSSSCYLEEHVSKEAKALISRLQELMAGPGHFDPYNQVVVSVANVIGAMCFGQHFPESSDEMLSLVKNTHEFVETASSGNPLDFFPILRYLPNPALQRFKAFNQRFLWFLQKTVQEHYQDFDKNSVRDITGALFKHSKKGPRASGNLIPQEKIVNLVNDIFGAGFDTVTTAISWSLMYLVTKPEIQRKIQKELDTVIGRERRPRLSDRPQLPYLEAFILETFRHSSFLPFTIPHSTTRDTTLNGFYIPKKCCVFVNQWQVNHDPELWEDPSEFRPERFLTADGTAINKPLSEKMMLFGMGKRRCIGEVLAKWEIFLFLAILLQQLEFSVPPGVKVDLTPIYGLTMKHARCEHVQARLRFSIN

In assay [10] the target is Voltage-gated inwardly rectifying potassium channel KCNH2 (Homo sapiens) (UniProt Q12809). Kind of assay: Human Ether-a-go-go-Related Gene (hERG) channel small molecule antagonists: fluorescence cell-based qHTS assay (AID 1671200). Further: nearly all actives have a fitted effect of over 50% in size. Further: potency means the concentration at half of the fitted maximal effect. In short, it runs like this: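 Channel function was assessed by thallium flux. Cells seeded the previous day and kept at 37 C took up FluxOR II dye over 1 h in the dark at room temperature, then sat another 10 min before stimulation.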
Sequence of Voltage-gated inwardly rectifying potassium channel KCNH2 (Homo sapiens) (Q12809 whole entry, looked up): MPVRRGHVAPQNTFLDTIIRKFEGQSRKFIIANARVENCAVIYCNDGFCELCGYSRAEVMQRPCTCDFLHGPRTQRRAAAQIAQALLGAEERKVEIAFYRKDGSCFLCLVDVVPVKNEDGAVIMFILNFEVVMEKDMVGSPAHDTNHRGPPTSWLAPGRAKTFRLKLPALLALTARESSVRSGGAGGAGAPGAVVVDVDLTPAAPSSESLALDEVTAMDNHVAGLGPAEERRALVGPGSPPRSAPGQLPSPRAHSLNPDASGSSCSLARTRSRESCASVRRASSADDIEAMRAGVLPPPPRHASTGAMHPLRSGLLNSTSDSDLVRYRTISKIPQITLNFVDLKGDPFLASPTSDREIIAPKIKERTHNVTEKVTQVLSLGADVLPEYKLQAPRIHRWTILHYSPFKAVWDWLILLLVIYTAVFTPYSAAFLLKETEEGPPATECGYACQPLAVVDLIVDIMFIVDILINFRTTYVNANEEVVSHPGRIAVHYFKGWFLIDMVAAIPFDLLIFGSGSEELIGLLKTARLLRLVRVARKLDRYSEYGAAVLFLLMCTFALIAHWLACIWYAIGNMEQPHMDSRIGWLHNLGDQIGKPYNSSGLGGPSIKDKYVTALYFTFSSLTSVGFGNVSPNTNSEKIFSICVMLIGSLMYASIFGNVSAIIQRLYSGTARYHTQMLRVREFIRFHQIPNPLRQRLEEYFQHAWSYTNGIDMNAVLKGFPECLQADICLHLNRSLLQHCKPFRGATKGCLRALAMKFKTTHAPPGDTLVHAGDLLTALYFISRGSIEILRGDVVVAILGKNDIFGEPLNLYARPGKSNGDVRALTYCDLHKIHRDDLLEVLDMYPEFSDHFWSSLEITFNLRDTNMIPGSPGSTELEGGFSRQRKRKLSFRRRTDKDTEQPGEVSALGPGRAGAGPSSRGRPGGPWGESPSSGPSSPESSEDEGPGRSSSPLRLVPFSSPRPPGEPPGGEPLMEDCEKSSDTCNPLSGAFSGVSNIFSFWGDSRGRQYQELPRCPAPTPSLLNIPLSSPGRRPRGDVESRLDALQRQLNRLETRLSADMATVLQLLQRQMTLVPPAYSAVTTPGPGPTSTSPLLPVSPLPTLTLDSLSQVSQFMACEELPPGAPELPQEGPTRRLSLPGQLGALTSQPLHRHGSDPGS
For orientation: Block of hERG is tested as a sign of cardiac risk.

Assay [11] deals with Cytochrome P450 3A4 (Homo sapiens) (UniProt P08684). As to the kind of experiment: Cytochrome P450 Family 3 Subfamily A Member 4 (CYP3A4) small molecule antagonists: luciferase reporter qHTS assay (AID 1671201). Further: nearly all actives have a fitted effect of over 50% in size. Further: potency means the concentration at half of the fitted maximal effect. In short, it runs like this: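 Compounds in DMSO were pin-transferred onto CYP3A4 enzyme-substrate mix and held 10 min at room temperature. NADPH regenerating solution started the reaction for 1 h; luciferin detection reagent stopped it, and luminescence was read after 20 min.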
Sequence of Cytochrome P450 3A4 (Homo sapiens) (P08684 whole entry, looked up): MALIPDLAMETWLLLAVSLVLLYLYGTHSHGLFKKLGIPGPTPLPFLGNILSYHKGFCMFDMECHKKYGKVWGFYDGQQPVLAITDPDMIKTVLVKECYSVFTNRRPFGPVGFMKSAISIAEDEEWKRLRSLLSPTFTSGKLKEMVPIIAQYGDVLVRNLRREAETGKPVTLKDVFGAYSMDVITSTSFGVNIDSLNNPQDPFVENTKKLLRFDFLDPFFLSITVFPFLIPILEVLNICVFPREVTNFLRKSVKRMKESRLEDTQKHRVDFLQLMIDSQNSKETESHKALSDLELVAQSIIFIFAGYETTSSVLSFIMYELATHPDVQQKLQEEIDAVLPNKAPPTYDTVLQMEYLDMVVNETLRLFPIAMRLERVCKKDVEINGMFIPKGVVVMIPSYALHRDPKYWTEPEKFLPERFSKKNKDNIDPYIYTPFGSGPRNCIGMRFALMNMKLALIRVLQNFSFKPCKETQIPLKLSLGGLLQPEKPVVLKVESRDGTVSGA

For assay [12], the target named is Nuclear receptor subfamily 1 group I member 2 (Homo sapiens) (UniProt O75469). Kind of assay: CYP3A4 induction through human pregnane X receptor (PXR) by small molecules, qHTS assay (AID 1346984). Further: nearly all actives have a fitted effect of over 40% in size. The method in brief: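 qHTS, concentration-response format: HepG2 DPX-2 line, PXR/CYP3A4-luc. Exposure 24 h, 37C. Substrate Luciferin-IPA 3uM final, 3 h. Detection One-Glo, 30 min RT.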
Sequence of Nuclear receptor subfamily 1 group I member 2 (Homo sapiens) (O75469 whole entry, looked up): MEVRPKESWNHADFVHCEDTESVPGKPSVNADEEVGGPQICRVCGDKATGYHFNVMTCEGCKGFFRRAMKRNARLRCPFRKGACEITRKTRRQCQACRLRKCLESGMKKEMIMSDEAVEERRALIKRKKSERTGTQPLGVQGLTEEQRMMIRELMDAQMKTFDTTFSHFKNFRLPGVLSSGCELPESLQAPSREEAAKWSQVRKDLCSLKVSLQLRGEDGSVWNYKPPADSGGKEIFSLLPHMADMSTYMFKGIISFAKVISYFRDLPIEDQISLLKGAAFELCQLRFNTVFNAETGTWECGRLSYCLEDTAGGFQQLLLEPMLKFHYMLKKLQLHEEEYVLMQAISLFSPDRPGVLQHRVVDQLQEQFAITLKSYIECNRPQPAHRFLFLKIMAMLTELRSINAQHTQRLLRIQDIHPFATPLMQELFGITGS

The target is the same in assay [13]. Kind of assay: Human pregnane X receptor (PXR) activation by small molecules, qHTS assay (AID 1346985). Further: nearly all actives have a fitted effect of over 40% in size. Further: potency means the concentration at half of the fitted maximal effect. The method in brief: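 DPX-2 cells (HepG2 co-transfected with a PXR response element and a CYP3A4-promoter luciferase construct) were seeded at 2,000 per well, rested 5 hr at 37C, then exposed to DMSO-dissolved compounds for 24 hr. Activation was read as luciferase luminescence.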

The target is the same in assay [14]. As to the kind of experiment: Human pregnane X receptor (PXR) small molecule agonists, qHTS assay (AID 1346982). Further: nearly all actives have a fitted effect of over 35% in size. In short, it runs like this: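 We seeded PXR-Luc HepG2 cells in assay medium containing 5% charcoal-stripped FBS, added compounds 5 hr later, incubated 24 hr, and read luminescence with ONE-Glo reagent.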

Where “and” joins values, the source holds several entries; their conditions need not be identical. Equal entries are not always repeated. Results filed as inconclusive are left out. Where a structure was tested more than once in an assay, its records may differ in their call. Calls of active or inactive are those of the source. The call rests on the fitted dose curve; in most records, active means well fitted curve in the direction sought with a large enough effect in the repeat runs; inconclusive means weak or mixed curves; inactive means no such curve, though single readings can be large; an effect the other way counts as inactive or inconclusive.
On the % scale 0 is the no-effect control and ±100 the full control effect.

Sequence of Cytochrome P450 2C19 (Homo sapiens) (P33261 whole entry, looked up): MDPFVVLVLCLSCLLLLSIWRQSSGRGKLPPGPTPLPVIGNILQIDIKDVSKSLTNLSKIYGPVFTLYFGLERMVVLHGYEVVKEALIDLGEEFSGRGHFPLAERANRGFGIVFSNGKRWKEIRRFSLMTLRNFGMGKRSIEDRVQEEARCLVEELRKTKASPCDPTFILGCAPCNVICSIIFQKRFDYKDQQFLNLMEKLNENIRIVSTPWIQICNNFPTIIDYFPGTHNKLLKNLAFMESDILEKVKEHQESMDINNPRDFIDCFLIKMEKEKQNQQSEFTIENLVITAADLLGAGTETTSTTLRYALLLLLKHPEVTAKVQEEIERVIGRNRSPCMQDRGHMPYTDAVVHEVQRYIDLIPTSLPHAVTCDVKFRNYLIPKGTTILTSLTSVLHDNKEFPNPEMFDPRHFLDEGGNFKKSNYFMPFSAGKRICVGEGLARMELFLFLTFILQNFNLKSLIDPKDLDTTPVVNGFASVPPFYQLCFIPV
Sequence of Cytochrome P450 2D6 (Homo sapiens) (P10635 whole entry, looked up): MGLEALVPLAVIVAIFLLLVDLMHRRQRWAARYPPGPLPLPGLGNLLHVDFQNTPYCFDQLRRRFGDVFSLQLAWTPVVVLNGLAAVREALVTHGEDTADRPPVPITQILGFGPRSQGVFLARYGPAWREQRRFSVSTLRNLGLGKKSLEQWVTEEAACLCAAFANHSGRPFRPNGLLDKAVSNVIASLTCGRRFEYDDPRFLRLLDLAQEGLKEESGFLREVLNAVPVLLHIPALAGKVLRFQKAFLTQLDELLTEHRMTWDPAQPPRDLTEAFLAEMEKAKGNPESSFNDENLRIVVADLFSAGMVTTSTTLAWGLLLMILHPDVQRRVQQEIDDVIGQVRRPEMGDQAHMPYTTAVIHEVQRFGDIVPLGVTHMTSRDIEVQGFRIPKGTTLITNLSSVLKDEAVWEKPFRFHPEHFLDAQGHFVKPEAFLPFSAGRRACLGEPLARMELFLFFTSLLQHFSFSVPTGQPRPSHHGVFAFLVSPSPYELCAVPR
Sequence of Cytochrome P450 2C9 (Homo sapiens) (P11712 whole entry, looked up): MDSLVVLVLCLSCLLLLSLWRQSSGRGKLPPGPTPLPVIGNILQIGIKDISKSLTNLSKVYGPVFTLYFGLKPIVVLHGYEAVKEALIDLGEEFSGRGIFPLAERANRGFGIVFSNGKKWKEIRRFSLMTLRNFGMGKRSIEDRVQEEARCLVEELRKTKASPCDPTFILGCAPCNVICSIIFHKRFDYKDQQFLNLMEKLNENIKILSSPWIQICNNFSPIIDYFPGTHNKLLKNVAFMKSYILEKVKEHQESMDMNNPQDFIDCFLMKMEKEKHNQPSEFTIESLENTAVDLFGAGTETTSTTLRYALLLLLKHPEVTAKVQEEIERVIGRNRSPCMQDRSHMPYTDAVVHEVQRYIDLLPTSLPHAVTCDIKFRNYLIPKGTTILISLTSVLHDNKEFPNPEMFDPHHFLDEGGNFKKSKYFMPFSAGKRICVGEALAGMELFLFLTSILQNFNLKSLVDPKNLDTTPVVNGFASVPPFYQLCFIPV

Consider `O=C(O)c1cn(-c2ccc(F)cc2)c2cc(N3CCNCC3)c(F)cc2c1=O`, for which the Potency result in assay [1], in assay [2], in [3], in assay [4], in assay [6] and in [7] was “inactive” in each case. In addition, the Potency result in assay [8], in assay [9], in assay [10] and in assay [11] was “inactive” in each case. Further, the max activation in assay [5] is -0.0913% (inactive).
Turning to `CCCN[C@H]1CCc2nc(N)sc2C1`, the Potency entry in assay [1], in [2], in assay [3], in assay [4] and in assay [10] was “inactive” in each case. Further, in assay [5], the max activation is -1.97% (inactive).
Regarding `CCC(C)(Oc1ccc(C2(c3ccc(OC(C)(CC)C(=O)O)cc3)CCCCC2)cc1)C(=O)O` (centres undefined), the Potency entry in assay [1], in assay [2], in assay [3], in assay [4], in assay [12] and in assay [13] was “inactive” throughout. Besides, the Potency entry in [6], in assay [7], in assay [8], in assay [9], in [10] and in assay [11] was “inactive” each time. Further, in assay [5], the max activation is -0.804% (inactive).
For the compound `Nc1nc2ccccc2[nH]1`, the Potency entry in [1], in assay [2], in [3], in assay [4], in assay [7] and in assay [8] was “inactive” each time. Moreover, the Potency result in [9], in [10] and in assay [11] was “inactive” throughout. Further, the Potency in assay [6] was 62.5 µM (active).
For `Cc1cc(C2(c3cc(C)c(O)cc3C)OS(=O)(=O)c3ccccc32)c(C)cc1O`, the Potency entry in [1], in assay [3] and in [10] was “inactive” throughout. Moreover, the Potency was 30.6 µM (active) and 13.7 µM (active) in assay [2]; 30.6 µM (active) and 19.3 µM (active) in assay [4]; 39.9 µM (active) in assay [6]; 7.97 µM (active) and 17.8 µM (active) in assay [7]; 5.03 µM (active) and 7.96 µM (active) in assay [8]; 31.7 µM (active) in assay [9]. Also, in assay [11], the Potency was 2 µM (active) and 2.52 µM (active).
For `Nc1cc(S(=O)(=O)O)cc2cc(S(=O)(=O)O)cc(O)c12`, the Potency entry in assay [1], in [3], in assay [10] and in assay [11] was “inactive” in each case. Moreover, the Potency in [2] is 43.1 µM (active) and 61.1 µM (active); in assay [4], 54.5 µM (active); in assay [6], 35.6 µM (active); in [7], 19.9 µM (active) and 22.4 µM (active); in assay [8] it was 39.9 µM (active); in assay [9] it was “inactive and 39.9 µM (active)”.
Turning to `CC(N)=O`, the Potency entry in assay [1], in [2], in [3], in assay [4], in assay [14] and in [6] was “inactive” each time. Further, the Potency result in [7], in assay [10] and in assay [11] was “inactive” each time.
On to `C=C(C)C1CC=C(C)C(OC(C)=O)C1` (centres undefined), for which the Potency entry in assay [1], in assay [2], in assay [3], in [4], in assay [7] and in assay [8] was “inactive” in each case. Further, the Potency result in assay [9], in assay [10] and in assay [11] was “inactive” in each case. Further, the Potency in assay [6] was 28.1 µM (active) and inactive.
Consider `c1ccc2cc3c(ccc4ccccc43)cc2c1`, for which the Potency result in assay [1], in assay [2], in [3], in [4], in [10] and in assay [11] was “inactive” each time. The Potency is 35.7 µM (active) in assay [6]; 50.2 µM (active) in assay [7]; 25.2 µM (active) in [8]; 897 nM (active) and 894 nM (active) in [9].
For the compound `COC(c1ccccc1)(c1ccccc1)[C@H](Oc1nc(C)cc(C)n1)C(=O)O`, the Potency entry in [1], in assay [2], in assay [3], in [4], in assay [12] and in [6] was “inactive” in each case. The Potency entry in [7], in assay [8] and in [10] was “inactive” in each case. In addition, the max activation in [5] was -2.41% (inactive). Further, the Potency in assay [13] is 10 µM (active); in assay [9], 17.4 µM (active).
With `Cc1cccc([N+](=O)[O-])c1C(=O)O`, the Potency entry in assay [1], in [2], in [3], in assay [4], in assay [14] and in assay [7] was “inactive” throughout. In addition, the Potency entry in assay [8], in assay [10] and in [11] was “inactive” in each case. In addition, the Potency in assay [6] was 63.4 µM (active).
As to `CC1=CC(=O)c2ccccc2C1=O`, the Potency result in assay [1] and in [3] was “inactive” throughout. In addition, the Potency in assay [2] is 24.3 µM (active) and 21.1 µM (active); in assay [4] it was 68.6 µM (active) and inactive; in [6] it was 31.7 µM (active); in assay [7], 14.2 µM (active) and 15.5 µM (active); in assay [8] it was 22.4 µM (active) and 13.8 µM (active); in assay [9], 1.78 µM (active) and 2.75 µM (active). In addition, the Potency in assay [10] was 3.89 µM (active) and 7.56 µM (active).
Consider `O=Cc1ccc(Cl)cc1`, for which the Potency result in assay [1], in assay [2], in assay [3], in assay [4], in assay [14] and in assay [8] was “inactive” throughout. Moreover, the Potency result in assay [10] and in assay [11] was “inactive” throughout.
As to `CC(C)(C)NC(=O)[C@@H]1CN(Cc2cccnc2)CCN1C[C@@H](O)C[C@@H](Cc1ccccc1)C(=O)N[C@H]1c2ccccc2C[C@H]1O`, the Potency entry in [1], in [2], in assay [3], in assay [4] and in [10] was “inactive” each time. For the same compound, the max activation in [5] was 4.92% (inactive).
